Source: PubChem BioAssay (National Center for Advancing Translational Sciences (NCATS))
Shown are actives, neighbours in structure and some others; about 9.9% of the full set was active somewhere.
MCF10A rereplic: DNA re-replication induction in MCF 10a cells; Potency, µM (highest dose often 46.1 µM), for inactives: at the highest dose activity, positive = re-replication, usual class: activators; AID 624296; MCF 10A DNA re-replication, Hoechst nuclear intensity, 48 h; 2.9% of 350,000 active; also: potency is read from the fitted curve at half-maximal effect; % of control where 0% means no effect; nearly all actives have a fitted effect of over 50% in size
SW480 rereplic: DNA re-replication induction in SW480 cells. SW480 DNA re-replication, Hoechst DNA content imaging, 48 h. Potency, µM (titrated, usually from 46.1 µM), for the others: top-dose re-replication activation, most hits filed as activators. 1.8% of 340,000 active. AID 624297; also: potency is read from the fitted curve at half-maximal effect; % of control where 0% means no effect; nearly all actives have a fitted effect of over 55% in size
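Readout is total intensity of Hoechst-stained nuclei, excited at 405 nm and collected at 500-530 nm. Compound treatment lasted 48 hr at 37 C in 5% CO2 before staining.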
KB-V1 MDR tox: KB-V1 MDR subline cytotoxicity. KB-V1 MDR cells viability, CellTiter-Glo, 72 h. Potency, µM (titrated, usually from 46.1 µM), usual class: cytotoxic. 3.4% of 400,000 active; also: potency is read from the fitted curve at half-maximal effect; % is scaled to controls: 0 for no effect and ±100 for the full control effect; nearly all actives have a fitted effect of over 60% in size
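Readout: CellTiter-Glo luminescence, 10 min after addition. Cells: KB-V1 MDR subline, 72 h at 37 degrees C with compound. Analysis: corrected, normalized data fitted to concentration-effect curves.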
KB-3-1 tox: KB-3-1 parental cell cytotoxicity; Potency, µM (doses to about 46.1 µM), hits mostly cytotoxic; KB-3-1 viability, CellTiter-Glo ATP luminescence, 72 h; 1.4% of 400,000 active; AID 1347075; also: potency is read from the fitted curve at half-maximal effect; % is scaled to controls: 0 for no effect and ±100 for the full control effect; nearly all actives have a fitted effect of over 60% in size
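Parental KB-3-1 adenocarcinoma cells in phenol-red-free DMEM with 10% FBS were pin-treated with compounds at several concentrations, incubated 72 h at 37 °C, and viability read by CellTiter-Glo luminescence; concentration-effect curves were fitted after normalization.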
IL1B secr inh: inflammasome signaling inhibition, IL-1 beta readout | THP-1 LPS/ATP IL-1B secretion, AlphaLISA, 16 h; active compounds read low | 4.7% of 360,000 active | AID 743279 | activity change, % at 57.5 µM; in the data active = activity change below about -50%; inconclusive = mostly about -30% to -49%; also: % is scaled to controls: 0 for no effect and ±100 for the full control effect
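Secreted IL-1B measured by AlphaLISA bead assay after 16 h compound exposure of THP-1 cells; compounds (final up to 57.5 uM) added 1 h before LPS (250 ng/mL) and ATP (1.25 mM) stimulation; lower signal means less secretion.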
Starred values were filed as active, the others as inactive; i = inactive; ? = inconclusive; nt = no result shown; [ ] = remark or other dose. Unless noted, calls follow the shape of the dose curve; as a rule, active = well fitted curve in the direction sought with a large enough effect; inconclusive = small, poorly fitted or top-dose-only effect, or another doubt; inactive = no such curve, though single readings can be large; an effect the other way counts as inactive or inconclusive.

SMILES | MCF10A rereplic | SW480 rereplic | KB-V1 MDR tox | KB-3-1 tox | IL1B secr inh
CC(C)c1cc(C(=O)OCC(=O)NC(=O)NCc2ccco2)c(O)c(C(C)C)c1 | 16µM* | 8% | ? | ? | -86*
COc1ccccc1CNCC(O)(c1ccc(Cl)cc1)c1ccc(Cl)cc1 | ? | 15µM* | ? | i | ?
Cc1ccc(SCc2ccc(C(=O)Nc3cc([N+](=O)[O-])ccc3C)cc2)cc1 | -7% | ? | i | i | -12
O=c1cc(N2CCCCC2)c(-c2ccccc2)nn1Cc1ccc(F)cc1 | ? | -13% | i | ? | -25
c1ccc(CN2CCN(c3ncccn3)CC2)cc1 | ? | 0% | i | i | -4
COc1ccccc1NC(=O)c1cc2ccc(O)cc2o/c1=N\O | ? | ? | i | i | -63*
Cc1cc(OCC(=O)N2CCc3ccccc3C2)c(C)cc1Br | ? | 5% | i | i | -55*
Cc1ccc(S(=O)(=O)N(CC2CO2)c2ccccc2[N+](=O)[O-])cc1 (centres undefined) | 14% | 8% | i | i | ?
COc1ccc(OCC(=O)Nc2ccc3c(c2)nc(CCN2CCCCC2)n3C)cc1 | 2% | 6% | ? | i | ?
Cc1ccc(-c2nc(N3CCCC(C)C3)c3ccccc3n2)cc1 (centres undefined) | nt | nt | i | i | nt
CCOC(=O)N1CCc2c(sc3c2C(=O)NC(c2ccccc2)N3)C1 (centres undefined) | ? | 9.2µM* | i | ? | 0
COc1cc(C(=O)Nc2c(C(=O)Nc3ccccc3F)oc3ccccc23)cc(OC)c1OC | nt | nt | i | i | nt
O=C(NCC(=O)N(CC1CCCO1)C1(C(=O)NC2CCCC2)CCCCC1)c1ccccc1 (centres undefined) | 6% | -3% | 15µM* | i | -7
COc1ccc(NS(=O)(=O)c2ccc(N3CCOCC3)c(NC(=O)c3ccc(OC)cc3)c2)cc1 | 5% | 1% | 18µM* | i | 3
CCN(C(=O)CSc1nnc(C)n1-c1ccccc1)C1CCS(=O)(=O)C1 (centres undefined) | -11% | -9% | i | i | 9
Cc1ccc(C)c(S(=O)(=O)c2nnn3c2nc(NC2CCCC2)c2sccc23)c1 | nt | nt | ? | i | nt
CC(C)(C)c1ccc(C(=O)NCC2CCCN2S(=O)(=O)c2ccccc2)cc1 (centres undefined) | ? | ? | ? | ? | -57*
NC(=O)CN(Cc1ccccc1)S(=O)(=O)c1ccc2c(c1)OCCO2 | -36% | -29% | i | i | 24
COc1ccccc1C1C2=C(CC(C)(C)CC2=O)N(CC(=O)O)C2=C1C(=O)CC(C)(C)C2 | 21µM* | -33% | i | i | 0
Cc1ccccc1Nc1cc(C(=O)NCc2ccco2)c2ccccc2n1 | -38% | ? | 8.2µM* | ? | ?
CN(C)C1=NCC(CSC(=N)N)S1 (centres undefined) | ? | 8.2µM* | i | i | ?
CSCC[C@H](NC(=O)OC(C)(C)C)c1nnc(SCc2cccc(F)c2)o1 | -5% | -1% | i | i | -5
COC(=O)Cc1c[nH]c2cccc(OCC(O)CN(Cc3ccccc3)C(C)C)c12 (centres undefined) | 13% | 10% | ? | i | -18
O=C(Cc1csc(-c2ccccc2)n1)Nc1ccc(C(F)(F)F)cc1 | 4% | -5% | i | i | 10
C/C(=N\NC(=O)c1cc(O)ccc1O)c1cccc(NC(=O)c2ccc(Cl)cc2)c1 | 16% | 13% | i | i | -86*
SMILES | MCF10A rereplic | SW480 rereplic | KB-V1 MDR tox | KB-3-1 tox | IL1B secr inh
COc1ccc(-c2[nH]ncc2CN2CCN(c3ccc(F)cc3)CC2)cc1 | 0% | -5% | ? | i | -15
N#C/C(=C\c1ccc(F)cc1)C(=O)Nc1ccccn1 | 5% | 4.1µM* | i | i | 58
N#CCCn1cc(/C=N/N=C2\NC(=O)C(CC(=O)O)S2)c(-c2ccc(F)cc2)n1 (centres undefined) | 29% | -6% | i | i | 12
C=CCc1ccccc1OCC(O)CNC1CCCC1 (centres undefined) | 0% | 0% | i | i | -18
Cc1ccc(NC(=O)c2ccc(OCc3c(C)noc3C)cc2)cc1C | 9% | 2% | ? | ? | -88*
COC(=O)CSc1[nH]c2ccc(Br)cc2c1[N+](=O)[O-] | 12µM* | 6% | i | i | -8
COc1ccc(N(C)S(=O)(=O)c2cccc(C(=O)N3CCN(Cc4ccc5c(c4)OCO5)CC3)c2)cc1 | ? | 2% | ? | i | -68*
Cc1cc(=O)n(CCO)c(O)c1C#N | 2% | -4% | i | i | 16
COCCCNC(=O)CC1C(=O)N(Cc2ccccc2)C(C)c2nc3ccccc3n21 (centres undefined) | -4% | -4% | i | i | 17
CN1CCN(S(=O)(=O)c2ccc(NC(=O)c3ccc(F)cc3Cl)cc2)CC1 | 2% | 2% | ? | i | 14
Cc1nn(Cc2ccccc2)c(Cl)c1/C=C/C(=O)OC(C(=O)NC(N)=O)C(C)C (centres undefined) | 6.5µM* | -39% | i | i | 3
CC(C)OC(=O)c1cn(-c2ccccc2)nc1-c1ccc2c(c1)OCCO2 | ? | 2% | 7.3µM* | i | ?
Fc1ccc(C2=CSC3=NCCN23)cc1 | -3% | 4% | i | i | 16
CCCCNC(=O)C(CC)Sc1nnc(-c2cccc(F)c2)c(-c2cccc(F)c2)n1 (centres undefined) | nt | nt | ? | i | nt
CC(=NNC(=S)N1CCCCCC1)c1cccc2cccnc12 | 6.5µM* | ? | 3.7µM* | ? | -101*
O=C(NCc1ccccc1Cl)C1CCN(S(=O)(=O)Cc2ccccc2)CC1 | nt | nt | i | i | nt
CCc1ccc(CN2CCCC(CNS(=O)(=O)c3ccc(OC)cc3)C2)cc1 (centres undefined) | 12%[9.22 µM] | -77% | ? | i | -94*
CNc1ccc(Oc2nc([N+](=O)[O-])nn2C)cc1 | 1% | -6% | i | i | 8
CC(=O)N1c2ccc(S(=O)(=O)NCC3CCC(C(=O)Nc4cc(C)ccn4)CC3)cc2CC1C (centres undefined) | 16% | ? | i | 23µM* | -78*
O=S(=O)(N/N=C\c1ccc(-c2ccccc2Cl)o1)c1ccccc1 | ? | ? | i | i | -16
